Assay outcomes: PubChem BioAssay, several laboratories
Hits are enriched below; roughly 2.5% of the tested compounds scored in any of these assays.
M18AAP inhibitor: blocks P. falciparum M18 aspartyl aminopeptidase; inhibition, % at 7.35 µM; recombinant PfM18AAP, H-Glu-NHMec fluorogenic cleavage; 290,000 tested, 1.2% active;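 active = inhibition above the campaign mean inhibition over all tested compounds plus 3 SD, cut at about 28% in these data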;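 also: 0% = plate median of test compound wells and 100% = 2 mM ZnCl2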
HDAC3 inhib: human HDAC3 inhibition; 320,000 tested, 0.15% active; O15379; recombinant HDAC3, fluorogenic peptide/trypsin coupled, fluorescence; inhibition, % at 8.3 µM; in the data active = inhibition above about 26%, passing the limit was not always enough
UBC9 SUMO inh: blocks human SUMOylation mediated by UBC9 | P63279 | HTRF SUMOylation assay, SAE1/SAE2 + UBC9, in vitro | inhibition, % at 35 µM | 290,000 tested, 0.36% active | AID 2006; in the data active = inhibition above about 50%, passing the limit was not always enough
G6PDH CS: inhibits Leuconostoc G6PDH, flagging false hits in G6PDH-based assays; AID 1020; inhibition, % at 5 µM; 200,000 tested, 0.12% active; Purified L. mesenteroides G6PDH, diaphorase/resazurin coupled fluorescence, 45 min; in the data active = inhibition above about 50%
PHOSPHO1 inh: inhibitors of human PHOSPHO1 phosphatase. Q8TCT1. recombinant PHOSPHO1, absorbance phosphatase assay. inhibition, % at 13.3 µM. 290,000 tested, 1.1% active. AID 1565; in the data active = inhibition above about 60%
p97 inhibitor: inhibitors of human p97 ATPase. inhibition, % at 8 µM. recombinant p97 ATPase, Kinase-Glo ATP luminescence, 3 h. P55072. AID 1481. 220,000 tested, 0.42% active; in the data active = inhibition above about 15%;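 also: 0% = DMSO vehicle and 100% = wells lacking enzyme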
Active calls of the source: *; x = no result given.

SMILES | M18AAP inhibitor | HDAC3 inhib | UBC9 SUMO inh | G6PDH CS | PHOSPHO1 inh | p97 inhibitor
CCOc1ccc(S(=O)(=O)NCC(=O)OCc2nnc(-c3ccccc3)o2)cc1 | x | 4 | x | x | x | x
CN(C)c1ccc(NC(=O)C2C3C=CC(C3)C2C(=O)O)cc1 (configuration not stated) | 55* | -11 | -244 | x | 39 | x
O=S(=O)(c1ccc(NC(=S)Nc2ccccc2)cc1)N1CCOCC1 | 1 | -1 | 6 | 5 | -18 | 4
Cc1cccc(C(C)C)c1NC(=O)COC(=O)CCN1C(=O)C2CC=CCC2C1=O (configuration not stated) | -3 | -4 | 11 | x | 70* | x
Cc1c(NC(=O)CN2CCCC(C)C2)ccc2nsnc12 (configuration not stated) | -7 | 13 | 29 | 6 | -3 | -4
CC(C)OC(=O)c1ccc2nc3ccccc3nc2c1 | 3 | 7 | 18 | x | 16 | x
Cc1cc(C)cc(NC(=S)N2CC(C)OC(C)C2)c1 (configuration not stated) | -6 | -13 | -3 | x | 23 | x
O=C(CN(Cc1ccco1)C(=O)c1ccc(F)cc1)Nc1ccccc1Br | x | -12 | x | x | x | x
CC(C)C(=O)NC(c1ccco1)c1ccc2cccnc2c1O (configuration not stated) | 30* | -2 | -47 | 21 | -4 | -1
CC(C(=O)NC(C)(C)C)N(C(=O)CS(=O)CC(=O)Nc1ccc(F)cc1)C1CCCC1 (configuration not stated) | -2 | 1 | 1 | x | 26 | x
C=CC[C@@H](CC(=O)N[C@@H](CO)Cc1ccccc1)C(=O)N[C@@H](COC(=O)[C@H](CC=C)CC(=O)OC(C)(C)C)Cc1c[nH]c2ccccc12 | x | 39* | x | x | x | x
Cc1cc(C)c2nc3s/c(=C/c4ccccc4)c(=O)n3c2c1 | -31 | x | 17 | 4 | 93* | -3
Cc1ccc(C(=O)Nc2sc3c(c2C(=O)NCc2ccco2)CCCC3)cc1 | 2 | -5 | 73* | -2 | 24 | 2
CCCCN1CNC(=S)N(c2ccccc2OCC)C1 | -5 | -6 | -6 | 20 | 9 | 2
CCCc1nc2ccccc2c(=O)n1/N=C/c1ccccc1O | 0 | 6 | 16 | 1 | -8 | 4
O=C(CC1CCCC1)Nc1ccc(Cl)c(S(=O)(=O)N2CCOCC2)c1 | x | 5 | x | x | x | x
COCCNC(=O)C1CCCN(S(=O)(=O)c2cccc3nsnc23)C1 (configuration not stated) | 1 | 3 | 5 | x | 10 | x
Cn1c(SCc2nc3ccccc3n2CCO)nc2ccccc21 | -4 | 4 | 5 | -3 | 33 | -3
CC(C)(C)c1ccc(/C([O-])=C(/C(=S)NCc2ccco2)[n+]2ccccc2)cc1 | 5 | 11 | -2 | 4 | 84* | 3
CC(C)(Oc1ccc(-c2ccco2)cc1)C(=O)O | -6 | -3 | 23 | -1 | -31 | 1
COc1cccc(/C=N/n2c(N)c(S(=O)(=O)c3cccs3)c3nc4ccccc4nc32)c1OC | 1 | -13 | -22 | -2 | 18 | 8
O=C(NC(=S)NNC(=O)c1cccs1)c1ccc(Br)o1 | 10 | 6 | 15 | -6 | 94* | 7
CCC(C)NC(=O)c1cc2c(=O)n3ccccc3nc2s1 (configuration not stated) | 4 | -85 | 28 | x | 61* | x
O=C(COC(=O)c1ccc2c(c1)OCO2)Nc1ccccc1 | -1 | -2 | 13 | -6 | 5 | 1
C#CCOCCOCCOCCNc1nc(N2CCN(C(=O)CCCCCCCCCCNC(=O)[C@H](CCCCN)n3cc(C[C@@H](C)CC)nn3)CC2)nc(N2CCN(C(=O)CCCCCCCCCCNC(=O)[C@H](CCCCN)n3cc(C[C@@H](C)CC)nn3)CC2)n1 | x | 53* | x | x | x | x
SMILES | M18AAP inhibitor | HDAC3 inhib | UBC9 SUMO inh | G6PDH CS | PHOSPHO1 inh | p97 inhibitor
O=C(O)c1ccc2c(c1)C(=O)N(c1cccc(-c3nc4ccccc4s3)c1)C2=O | 2 | 1 | 70* | 4 | -25 | 4
CCCc1cc(=O)oc2cc(C)cc(OCC(=O)Nc3cccnc3)c12 | 2 | -3 | 30 | x | 62* | x
COC(=O)c1cc(Br)c(N)cc1OC | -10 | 0 | 18 | 6 | 61* | 1
Cc1c(NS(=O)(=O)c2ccc(Br)s2)c(=O)n(-c2ccccc2)n1C | -3 | 4 | 6 | 8 | 12 | 1
COc1ccc(-c2cc(-c3n[nH]c(=S)n3-c3cc(OC)ccc3OC)[nH]n2)cc1 | 1 | 8 | -18 | 10 | 2 | -7
O=C(O)C1CCc2sc3[nH]c(=S)n(-c4ccccc4)c(=O)c3c21 (configuration not stated) | 31* | 9 | 21 | x | 7 | 2
N#CC(C(=O)NC1CC1)c1nc2ccccc2nc1N1CCCC1 (configuration not stated) | -1 | -8 | 96 | 2 | 9 | 11
COc1ccc(C(=O)Nc2ccc(-c3nnn(CC(=O)NCc4ccco4)n3)cc2)cc1 | 3 | -15 | 61* | x | 40 | -8
CC1(C)CC(=O)C=C(NNC(=O)c2ccccc2)C1 | 41* | -7 | -1 | 9 | -9 | 2
COc1ccc(S(=O)(=O)N2CCCCC2)cc1NC(=O)c1cncc(Br)c1 | x | -3 | x | x | x | x
c1ccc(-c2nnc(SCc3nc4ccccc4[nH]3)n2Cc2ccco2)nc1 | 0 | -1 | 25 | 0 | 72* | 3
O=C(Cc1cccs1)NNC(=S)NC(=O)c1ccc(F)c(F)c1 | 44* | 2 | -1 | -16 | 41 | 3
COc1ccc(OCc2cc(C(=O)N(C)C3CCOC3)no2)c(Cl)c1 (configuration not stated) | 1 | -6 | -2 | x | 27 | x
Cc1ccc(-c2c(C#N)c(N)nc3c2CCCC3)o1 | 6 | -8 | 15 | 1 | -8 | 1
Cc1cc(=O)n2c3ccccc3n(CC(O)CN3CCCC3)c2c1C#N (configuration not stated) | -9 | -2 | -5 | 2 | 62* | 0
COc1ccccc1Nc1nc(-c2sc(NC(=O)CC(C)C)nc2C)cs1 | 4 | 0 | 6 | 0 | 77* | 14
Cc1ccc(Nc2nnc(SCC(=O)NCc3ccco3)s2)cc1 | 4 | x | -10 | 0 | 74* | 5
CC(=O)c1c(C)[nH]c(C(=O)CSc2nnc(CN3CCCCCC3=O)n2-c2ccccn2)c1C | -5 | 7 | 32 | 13 | 67* | 1
CCn1c(C)nc2cc(C(=O)NNC(=S)Nc3ccccc3OC)ccc21 | 3 | 6 | 12 | x | 3 | 8
COc1ccc(C)cc1NC(=O)C(Sc1nnnn1C)c1ccccc1 (configuration not stated) | 3 | 8 | 12 | 0 | 6 | 5
COc1ccc2c(c1)c(=O)oc1c(C)c(OCc3ccc(C(=O)O)cc3)ccc12 | -8 | -2 | 55* | x | 28 | x
COc1ccc(CN2CCN(C(=O)c3cccc4ccccc34)CC2)cc1Br | 5 | 7 | 1 | x | x | x
O=C(N/N=C\C=C\c1ccc([N+](=O)[O-])o1)c1cccs1 | 15 | 10 | 51* | x | 39 | x
COc1ccccc1Nc1nnc(SCC(=O)c2cc(C)n(CC3CCCO3)c2C)s1 (configuration not stated) | 4 | 0 | 23 | 1 | 93* | -1
